Measurements as given in PubChem BioAssay (NCATS).
Inconclusive results are not listed. A call without a number means that no potency is given here. Active and inactive are the calls of the source. The call rests on the fitted dose curve; in most records, active means well fitted curve in the direction sought with a large enough effect; inconclusive means small, poorly fitted or top-dose-only effect, or another doubt; inactive means no such curve, though single readings can be large; an effect the other way counts as inactive or inconclusive.

Assays:
[1] = Viability counterscreen for agonist of constitutive androstane receptor (CAR) against the NCATS DSHEA and TCM libraries (AID 1794838); conditions: HepG2 cell viability counterscreen, CAR agonist assay, co-treated with 0.75 µM CAR antagonist; series mostly up to 40 µM;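 further: cells exposed to compound for 24 h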
How it was run: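 Multiplexed counterscreen: after 24 h compound exposure with 0.75 uM PK11195, HepG2-CYP2B6-hCAR viability was quantified fluorimetrically (CellTiter-Fluor, 405/540 nm) prior to the ONE-Glo luciferase read.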

[2] = target: Nuclear receptor subfamily 1 group I member 3 (Homo sapiens) (UniProt Q14994); assay: Primary qHTS for agonist of constitutive androstane receptor (CAR) against the NCATS DSHEA and TCM libraries (AID 1794839); conditions: CAR agonist reporter cells, qHTS luminescence, CAR antagonist co-added at 0.75 µM; series mostly up to 40 µM;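 further: HepG2 cells expressing human CAR with a CYP2B6 reporter plus PK11195 antagonist; luciferase reporter luminescence read with ONE-Glo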
Sequence of Nuclear receptor subfamily 1 group I member 3 (Homo sapiens) (Q14994 whole entry, looked up): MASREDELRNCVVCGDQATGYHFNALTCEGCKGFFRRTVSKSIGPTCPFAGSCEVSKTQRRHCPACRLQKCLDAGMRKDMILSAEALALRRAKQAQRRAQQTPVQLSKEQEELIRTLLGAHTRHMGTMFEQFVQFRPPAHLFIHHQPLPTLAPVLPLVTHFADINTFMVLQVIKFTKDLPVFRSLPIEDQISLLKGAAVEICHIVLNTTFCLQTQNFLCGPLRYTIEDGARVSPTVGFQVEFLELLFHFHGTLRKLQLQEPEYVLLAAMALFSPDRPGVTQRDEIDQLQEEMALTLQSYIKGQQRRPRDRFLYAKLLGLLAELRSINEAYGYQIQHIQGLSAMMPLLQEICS
How it was run: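 Concentration–response screen in HepG2-CYP2B6-hCAR cells under 0.75 µM PK11195; 24 h exposure; luminescent reporter signal with multiplexed fluorescent viability.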

[3] = target: Metallo-beta-lactamase type 2 (Klebsiella pneumoniae) (UniProt C7C422); assay: qHTS to identify inhibitors of the New Delhi Metallo-beta-lactamase (NDM): assay validation screen against the NCATS LOPAC Collection (AID 1794843); conditions: NDM-1 enzyme, nitrocefin hydrolysis, absorbance 485 nm; series mostly up to 38.4 µM;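 further: nitrocefin turnover by NDM-1 measured as 485 nm absorbance at plateau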
Sequence of Metallo-beta-lactamase type 2 (Klebsiella pneumoniae) (C7C422 whole entry, looked up): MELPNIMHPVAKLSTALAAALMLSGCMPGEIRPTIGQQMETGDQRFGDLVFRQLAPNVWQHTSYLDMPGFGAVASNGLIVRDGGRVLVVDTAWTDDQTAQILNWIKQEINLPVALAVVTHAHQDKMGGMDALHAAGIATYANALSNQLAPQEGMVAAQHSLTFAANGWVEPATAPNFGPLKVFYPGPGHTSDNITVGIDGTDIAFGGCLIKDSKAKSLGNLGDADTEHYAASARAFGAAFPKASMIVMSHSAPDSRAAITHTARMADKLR
How it was run: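 Nitrocefin hydrolysis (50 uM substrate stock) by NDM-1, 2 nM final, was followed by 485 nm absorbance after compound preincubation; buffer was 50 mM HEPES pH 7.0, 1 uM ZnSO4, 0.01% Tween20.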

[4] = target: Glutathione peroxidase 1 (Homo sapiens) (UniProt P07203); assay: Primary qHTS Assay for Inhibitors of Recombinant Selenoprotein Glutathione Peroxidase 1 (GPX1) (AID 1845191); conditions: recombinant GPX1, GR-coupled NADPH fluorescence, 15 min; series mostly up to 48.8 µM; further: nearly all actives have a fitted effect of over 65% in size
Sequence of Glutathione peroxidase 1 (Homo sapiens) (P07203 whole entry, looked up): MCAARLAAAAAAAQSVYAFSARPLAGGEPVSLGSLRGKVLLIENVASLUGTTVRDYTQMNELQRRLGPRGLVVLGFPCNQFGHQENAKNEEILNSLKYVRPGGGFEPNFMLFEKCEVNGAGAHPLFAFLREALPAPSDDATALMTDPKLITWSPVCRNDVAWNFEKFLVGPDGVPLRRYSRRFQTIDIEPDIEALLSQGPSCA
How it was run: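 GPX1 10 nM, GR 100 nM, GSH 1 mM, NADPH 0.5 mM, CHP 0.5 mM (final). 30-min cpd preincubation, RT. Ex340/Em450 read t=0, t=15 min.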

[5] = target: Phospholipid hydroperoxide glutathione peroxidase GPX4 (Homo sapiens) (UniProt P36969); assay: Primary qHTS Assay for Inhibitors of Recombinant Selenoprotein Glutathione Peroxidase 4 (GPX4) (AID 1845192); conditions: recombinant GPX4, GR-coupled NADPH fluorescence, 15 min; series mostly up to 50 µM; further: nearly all actives have a fitted effect of over 65% in size
Sequence of Phospholipid hydroperoxide glutathione peroxidase GPX4 (Homo sapiens) (P36969 whole entry, looked up): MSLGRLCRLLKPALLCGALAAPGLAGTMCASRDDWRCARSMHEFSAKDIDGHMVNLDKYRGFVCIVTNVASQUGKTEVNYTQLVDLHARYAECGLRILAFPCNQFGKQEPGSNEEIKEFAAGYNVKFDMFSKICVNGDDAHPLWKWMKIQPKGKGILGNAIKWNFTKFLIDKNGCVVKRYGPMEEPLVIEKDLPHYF
How it was run: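 qHTS, GR-coupled: GPX4 200 nM + cpd 30 min RT → GSH 1 mM, NADPH 0.5 mM, GR 100 nM → CHP 0.5 mM start; fluor 340/450 at t0 and t15 min; no-enzyme wells as control.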

SMILES	outcome [1]	outcome [2]	Potency [3]	Potency [4]	Potency [5]
O=C(O)c1cc(O)c(O)c(O)c1	inactive	inactive	–	–	–
C[S+](CC[C@H](N)C(=O)O)C[C@H]1O[C@@H](n2cnc3c(N)ncnc32)[C@H](O)[C@@H]1O (some centres not stated)	inactive	–	–	–	–
Cc1ccc(O)c(N=Nc2ccccc2)n1	–	–	inactive	inactive	inactive
CC(C)(C=O)Cc1cc(C(C)(C)C)c(O)c(C(C)(C)C)c1	–	–	inactive	inactive	inactive
CC(=O)N[C@H](C(=O)O)C(C)(C)SN=O	–	–	inactive	inactive	inactive
CNCC[C@H](Oc1ccc(C(F)(F)F)cc1)c1ccccc1	–	–	inactive	inactive	inactive
CN1CCc2cc(NC(=O)Nc3cccnc3)ccc21	–	–	inactive	inactive	inactive
O=S(=O)(c1cccc2c(I)cccc12)N1CCCNCC1	–	–	inactive	inactive	inactive
N#C/C(=C\c1ccc(-c2cc(Cl)ccc2Cl)o1)C(=O)Nc1cccc2ncccc12	–	–	inactive	inactive	inactive
C#C[C@]1(O)CC[C@H]2[C@@H]3CCC4=Cc5oncc5CC4(C)[C@H]3CCC21C (some centres not stated)	–	–	inactive	inactive	inactive
Cc1cc2c(cc1Cl)N(C(=O)Nc1ccc(Oc3cccnc3C)nc1)CC2	–	–	inactive	inactive	inactive
OCC1O[C@H](O)C(Cl)C(O)C1O (some centres not stated)	–	–	inactive	inactive	inactive
CCCC(CCC)C(=O)OC1CC2CCC(C1)[N+]2(C)C (configuration not stated)	–	–	inactive	inactive	inactive
O=C(c1cc(O)c(O)c([N+](=O)[O-])c1)c1ccccc1F	–	–	inactive	inactive	inactive
NCCCCCCCCCCN	–	–	inactive	inactive	inactive
